# NR2F2 inh: blocks human COUP-TFII nuclear receptor. 370,000 compounds, 0.7% hits. inhibition, % at 8.6 µM. P24468. HEK293T NGFI-A luciferase reporter, luminescence. AID 686940;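 active means inhibition above a per-plate cutoff, mean inhibition of test wells between control levels plus 3 SD, cut at about 38% in these data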;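 further: cells cotransfected with COUP-TFII expression vector driving the NGFI-A reporter; 0% = median of COUP-TF2 test wells and 100% = reporter-only cells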
# GalR3 antag: human GalR3 antagonism. O60755. AID 651719. HEK293 GalR3-CNG cAMP membrane potential fluorescence; galR3 body fused to GalR1 C-terminus. 360,000 compounds, 0.44% hits. inhibition, % at 3 µM;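 active means inhibition above the screen-wide average plus 3 SD, cut at about 13% in these data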;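 further: forskolin and galanin both at EC90 stimulate the cells; cAMP rise reported by CNG channel membrane potential dye signal; 0% = forskolin plus galanin with DMSO and 100% = forskolin alone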
# Target sequence (O60755 1-299 limits assumed): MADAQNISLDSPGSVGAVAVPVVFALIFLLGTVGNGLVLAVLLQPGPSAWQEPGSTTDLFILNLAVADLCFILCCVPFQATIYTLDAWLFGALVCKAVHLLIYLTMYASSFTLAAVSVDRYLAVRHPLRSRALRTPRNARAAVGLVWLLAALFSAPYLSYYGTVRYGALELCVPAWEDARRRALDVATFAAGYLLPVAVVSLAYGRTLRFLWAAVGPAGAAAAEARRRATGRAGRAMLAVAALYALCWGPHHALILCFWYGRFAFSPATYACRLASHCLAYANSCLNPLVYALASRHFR
# Gli-Sufu block: antagonists of Gli-Sufu signaling; Sufu-KO-LIGHT fibroblasts, Gli luciferase reporter luminescence; inhibition, % at 5 µM; 340,000 compounds, 0.74% hits;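 active means inhibition above about 55%, limit read from the data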;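 further: 0% = DMSO-treated cells and 100% = wells with medium but no cells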
# Env fusion inh: inhibitors of HIV Env-mediated cell fusion | HeLa-JRFL Env/CEM21 cell fusion, luciferase | inhibition, % at 12.3 µM | 360,000 compounds, 1.1% hits | AID 651610;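 active means mean replicate inhibition score of at least 50 and every replicate individually at or above 50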;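 further: 0% = plate neutral controls and 100% = maraviroc near 300 nM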
# aDG glyco up: increases alpha dystroglycan glycosylation; Pro5-aDG cells, alpha-DG glycosylation AlphaScreen (IIH6); 0% Pro5, 100% B10-LARGE cell signal; 360,000 compounds, 0.22% hits; activation, % at 10 µM;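 active means activation of at least 8% versus controls, or a plate z-score of at least 8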;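 further: Pro5 are CHO cells carrying HIG-tagged alpha-DG that lacks glycosylation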
# VP16 Luc counter: counter-screen for COUP-TFII antagonists: inhibitors of VP16 | 2,500 compounds, 25% hits | inhibition, % at 8.5 µM | HEK293 Gal4-VP16 luciferase reporter, luminescence | shares compounds with NR2F2 inh; in the data active means inhibition above about 13%
# NR2F2 inh conf: confirmation of human COUP-TFII (NR2F2) inhibitors | shares compounds with NR2F2 inh | inhibition, % at 8.5 µM | HEK293 NGFI-A luciferase reporter, luminescence | 2,500 compounds, 45% hits;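 active means mean inhibition over three repeats above a set limit taken from the earlier primary screen, cut at about 38% in these data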;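 further: 100% = cells given the luciferase reporter alone without the COUP-TF2 vector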
# * = called active by the depositor; u = inconclusive; x = no result given; ! = not active in a repeat; [ ] = remark or other dose. In the library only some 2.1% were active in any assay of this set; here they are far more common.
SMILES,NR2F2 inh,GalR3 antag,Gli-Sufu block,Env fusion inh,aDG glyco up,VP16 Luc counter,NR2F2 inh conf
CNC(=O)C[C@H]1CC[C@H]2[C@@H](COc3ccc(NS(=O)(=O)c4cccc(F)c4)cc3C(=O)N2C)O1,x,x,x,-8.8[16.7 µM],x,x,x
CCOc1ccc(Nc2nc(NCC3CCCO3)c3ccccc3n2)cc1 (configuration not stated),59.7*,-5.1,71.4*,21.0,-0.6,4.0,42.6*
CCN(CC)S(=O)(=O)c1cc(NC(=O)CCCOc2ccc(C(C)=O)cc2)ccc1C,42.4*,-0.3,8.6,24.2,0.2,-3.2,17.9
O=C(NC1CCCCC1)c1n[nH]c2c1CCCCC2,50.0*,-1.9,-30.1,69.1*,0.1,-18.9,37.3
CCC1CSC(Nc2ccc(C(=O)/C=C/c3ccc(OC)c(OC)c3)cc2)=N1 (configuration not stated),60.6*,-9.7,6.8,24.8,1.3,-7.2,32.7
Cc1ccccc1S(=O)(=O)NCC[C@@H]1CC[C@@H](NC(=O)C2CCC2)[C@H](CO)O1,x,x,x,-1.1[16.7 µM],x,x,x
COC(=O)[C@]12C[C@H](CC(=O)NCC34CC5CC(CC(C5)C3)C4)C(=O)N(CCC3=CCCCC3)C1=C[C@H](C(C)(C)C)O[C@@H]2C,-21.8,-3.7,x,53.2,x,x,x
Cc1ccc(S(=O)(=O)Nc2ccc3c(c2)C(=O)N([C@@H](C)CO)C[C@H](C)[C@@H](CN(C)C(=O)Nc2ccccc2)OCCCC[C@@H](C)O3)cc1,x,x,x,-86.8[16.7 µM],x,x,x
C[C@H](CO)N1C[C@H](C)[C@@H](CN(C)C)Oc2ccc(NC(=O)Nc3cccc4ccccc34)cc2C1=O,x,x,x,0.1[16.7 µM],x,x,x
CCOc1ccc(/C=C2\SC(=S)N(CCCC(=O)NCCCN3CCOCC3)C2=O)cc1,68.6*,-5.8,18.4,u,0.5,26.6*,24.7
Nc1ccc(-c2ncc(-c3ccccc3)o2)cc1,79.0*,-11.0,24.0,37.4,-0.1,72.1*,61.6*
CCOC(=O)[C@@]12CCCC=C1N(CCc1ccc(Cl)cc1)C(=O)[C@H]2CC(=O)N1CCN(C(=O)c2ccco2)CC1,39.0*,x,x,x,x,-7.6,17.8
C[C@@H]1CCCCO[C@H](CN(C)Cc2ccc(C(=O)O)cc2)[C@@H](C)CN([C@H](C)CO)C(=O)c2cc(NC(=O)Nc3ccc(C(F)(F)F)cc3)ccc2O1,x,x,x,9.2[16.7 µM],x,x,x
C[C@H](CO)N1C[C@H](C)[C@H](CN(C)S(=O)(=O)c2ccc(F)cc2)OCCCC[C@H](C)Oc2ccc(NS(C)(=O)=O)cc2C1=O,x,x,x,6.8[16.7 µM],x,x,x
CN(C(=O)c1ccc2c(c1)OCO2)C1(C(=O)NC2CCCC2)CCCCC1,8.2,-3.8,4.7,-36.2,-0.3,x,x
COc1ccc(C(=O)OCCN2CCN(C3CN(Cc4cn(Cc5ccccc5C(F)(F)F)nn4)S(=O)(=O)C3)CC2)cc1OC (configuration not stated),47.9*,x,x,x,x,-0.4,16.6
C[C@@H]1CN([C@H](C)CO)C(=O)c2cc(N(C)C)ccc2O[C@H]1CN(C)Cc1ccc(Cl)c(Cl)c1,x,x,x,4.7[16.7 µM],x,x,x
COc1cccc(C#Cc2cnc3c(c2)C(=O)N([C@H](C)CO)C[C@H](C)[C@H](CN(C)C(=O)C2CC2)O3)c1,x,x,x,-29.6[16.7 µM],x,x,x
COC(=O)c1cc(S(=O)(=O)N2CCOCC2)c(Cl)cc1N1CCOCC1,-7.3,-2.5,1.2,28.7,-0.2,x,x
CCN(CC)S(=O)(=O)c1ccc(Oc2ccccc2OC)cc1,13.7,-3.0,1.6,13.7,0.4,x,x
C[C@@H]1CCCCO[C@@H](CN(C)S(=O)(=O)c2ccc(F)cc2)[C@@H](C)CN([C@H](C)CO)C(=O)c2cc(NC(=O)Nc3ccc(C(F)(F)F)cc3)ccc2O1,x,x,x,7.5[16.7 µM],x,x,x
COc1ccc(OC)c(CC(=O)Nc2cc(S(=O)(=O)N3CCCCC3)ccc2C)c1,6.2,-1.7,5.4,28.2,0.2,x,x
Cc1c(C)n(Cc2ccccc2)c2ncnc(Cl)c12,44.9*,-10.0,5.8,48.8,1.3,9.9,42.0*
Cc1cnc(NC(=O)COc2ccccc2Cl)s1,41.4*,-3.7,-70.3,-92.3,0.0,-27.5,4.2
CCCCCc1ccc(-c2cn(Cc3ccc(C(=O)c4ccccc4)cc3)nn2)cc1,-0.2,-4.1,-80.7,-78.8,0.1,x,x
C/C(=N\Nc1ccc(S(=O)(=O)Nc2ccccc2)cc1[N+](=O)[O-])c1ccncc1,-3.2,-2.2,x,18.0,x,x,x
C=CCOc1ccc(CN(C)C(=O)c2ccc(CNS(=O)(=O)c3ccc(C)c(C)c3)cc2)cc1,41.0*,-5.3,14.6,x,1.1,0.1,28.6

# High-throughput results from PubChem.
